Measured values: PubChem BioAssay (EPA / NIEHS)
Active and inactive are the calls of the source. How the source made its calls: active means hit-call score of the fitted dose curve at least 0.9, where 1 is the maximum; inactive means score below 0.9.

experiment: CCTE_Shafer_MEA_acute_firing_rate_mean: CCTE's Neural Acute Assay for Mean Firing Rate, Shafer Lab (AID 2284009)
Description: CCTE_Shafer_MEA_acute assay is conducted using Axion Biosystems 48 well microelectrode array (MEA) plates and Maestro recording system. Each well of the MEA plate contains a grid of 16 microelectrodes embedded in the culture surface. Electrically active cells, such as neurons, can be cultured over the electrodes, and electrical activity in these cells can be recorded extracellularly. The spontaneous firing of neurons is captured from each electrode on a microsecond timescale providing both temporally and spatially precise data. […] The CCTE_Shafer_MEA_acute assay uses primary cultures of rat cortical neurons. As these cultures mature over time, neural networks develop functional activity and form cohesive networks in which electrical activity can be highly coordinated. Baseline 40-minute recordings are made on days post-plating 13 or 15, followed by a secondary 40-minute recording after chemical exposure.CCTE_Shafer_MEA_acute_firing_rate_mean is a component of the CCTE_Shafer_MEA_acute assay. It measures the frequency number of spikes (action potential firings) as the total number of spikes divided by the length of the recording in a microelectrode array (MEA) using Axion Biosystems Maestro 768 channel amplifier with the AxIS adaptive spike detector. The firing rate is divided by the number of electrodes to report a well-mean value. The recordings before and after chemical treatment are used to calculate a percent change in the mean firing rate in each well.Data from the assay component CCTE_Shafer_MEA_acute_firing_rate_mean was analyzed into 1 assay endpoint. This assay endpoint, CCTE_Shafer_MEA_acute_firing_rate_mean, was analyzed in the negative analysis fitting direction relative to DMSO as the negative control and baseline of activity. Using a type of functional reporter, gain or loss-of-signal activity can be used to understand electrical activity.
Spontaneous activity in the cortical cultures was recorded using an Axion Biosystems Maestro 768 channel amplifier and Axion Integrated Studios (AxIS) v1.8 (or later) software. The amplifier recorded from all channels simultaneously (gain = 1200 x; sampling rate = 12.5 kHz/channel): raw signals were filtered with a Butterworth band-pass filter (300-5000 Hz), which filters out slower local field potentials leaving only fast potentials, i.e., "spikes", arising from extracellular currents associated with action potentials (Pine 2006; Wheeler and Nam 2011). On-line spike detection of filtered signals was conducted with the AxIS adaptive spike detector, using a threshold of 8x the root mean squared (rms) noise on each channel. Any electrodes with rms noise levels greater than 5 uV were grounded (e.g., no data were recorded). Once grounded, an electrode was grounded for the duration of the experiment. All recordings were conducted at 37 C. Wells were deemed usable if on the day of the exposure >/= 10 electrodes were active (defined as >/= 5 spikes/min). On DIV 13 or 15, a minimum of three wells from one cortical culture preparation were treated with each compound (0.03-40 uM). Prior to recording baseline activity, each mwMEA plate was placed in the Maestro at 37 C and allowed to sit for 20 min while firing rates stabilized. Baseline activity (40 min) was recorded before the addition of each compound. An additional 40 min of spontaneous activity was recorded in the presence of each compound. Changes in network parameters relative to baseline were assessed following compound treatment.

Row | Structure (SMILES) | outcome | AC50
1 | CCC1(c2ccccc2)C(=O)N=C(O)NC1=O (stereo unspecified) | inactive | –
2 | Cc1ccc(N)cc1N | inactive | –
3 | [N-]=[N+]=[N-] | inactive | –
4 | CC(C)(C)c1ccccc1OP(=O)(Oc1ccccc1)Oc1ccccc1 | – | 1330 nM (active)
5 | CC(Cl)(Cl)C(=O)O | inactive | –
6 | COP(=O)(CCC(=O)NCO)OC | inactive | –
7 | ClC(Cl)(Cl)c1ccccc1 | inactive | –
8 | CCOc1ccc(C(C)(C)COCc2cccc(Oc3ccccc3)c2)cc1 | inactive | –
9 | ClC1=C(Cl)C2(Cl)C3C(Cl)C(Cl)CC3C1(Cl)C2(Cl)Cl (stereo unspecified) | inactive | –
10 | CCC(C)(C)c1ccc(O)cc1 | – | 186 nM (active)
11 | CCCCC(CC)COP(=O)(Oc1ccccc1)Oc1ccccc1 (stereo unspecified) | – | 15000 nM (active)
12 | COCCOCCO | inactive | –
13 | Nc1ccc2ccccc2c1 | – | 109 nM (active)
14 | c1ccc2c(c1)Nc1ccccc1S2 | – | 4450 nM (active)
15 | CCOP(=S)(Oc1ccc([N+](=O)[O-])cc1)c1ccccc1 (stereo unspecified) | – | 25000 nM (active)
16 | O=C(O)C1C(C(=O)O)C2(Cl)C(Cl)=C(Cl)C1(Cl)C2(Cl)Cl (stereo unspecified) | inactive | –
